# Experimental data from the OligoGym collection.
# Target: CADM4
# Assay: pooled miR-30 sensor sort-seq; sequence = guide strand
# Conditions: shRNA
# Further: reference of the scale not given here.
row,Sequence,sensor-assay potency score (higher = more potent)
1,TTTGCTGGTTCCTTGCAGCTGG,0.149
2,TTATTGGACGCCTCGCAAGTGT,-0.6
3,TTCTCTGTCTGTACTTCCTGTC,-0.0405
4,AAGCTGGAAACGCTCATCCTTC,-1.15
5,TTTCAGCTCCTTGCGGTCCCGG,-0.888
6,TTGAAGAAGAGGGTCTGCCGGG,0.128
7,TTCTGCCGTACCGAGCACCAGA,-1.21
8,TATGATCAGAAACACCAGCAGC,-1.06
9,TTACGGTCCACACGAAACCGTA,-1.33
10,ACATATGATCAGAAACACCAGC,-1.09

# Target: CALB1
# Assay: as above
# Conditions: shRNA
row,Sequence,sensor-assay potency score (higher = more potent)
1,ATTCTTCTCGCACAGATCCTTC,-1.06
2,TAAGCATAGACTTTCTTCTTTT,-0.786
3,ATTATTAATATCCAGATCCTGT,-0.387
4,TATGTATCCATTGCCGTCCTGA,-0.391
5,TTCCCTTGTCACATCAACTTGA,0.335
6,TGTCACATCAACTTGAACCGAT,0.787
7,TTTAAGAAGAAAATTCTCCTGC,1.04
8,TTTGTGTCATCAACAGTCTTGT,0.294
9,TTATTTTTTAGATACAGTGTAT,-0.499
10,TTGATTGGTAAACTAAATCTGT,-0.119
11,TGTAATATTATTAATATCCAGA,-0.351
12,AAACAGTATAGAAACAAGCTGA,-0.0132
13,TATTCTTCTCGCACAGATCCTT,0.132
14,TAAGCTTAGAAATATTTTGTGG,-0.267
15,TTAGGTCTGTATACTCGGCTAA,-0.144
16,TTCTCTGACAGTAAGTTTGTTG,-0.382
17,TAGGTCTGTATACTCGGCTAAT,-1.02
18,TTCGGTACAGCTTCCCTCCATC,-0.593
19,TATAAAAGAAAATACAGCCTAC,-0.236
20,TTTTGTGTCATCAACAGTCTTG,0.226
21,TCTTGTTCAACTATATTTGTGA,0.29
22,TAAATCTGTAATGAGACTGTTA,0.457
23,TATTTTTCCATCATCTCTTTGC,-0.281
24,TTAGATACAGTGTATCACTAGC,0.553

# Target: CAMK2N1
# Assay: as above
# Conditions: shRNA
row,Sequence,sensor-assay potency score (higher = more potent)
1,TTTCAGCACGTCATCAATCCTA,-0.00921
2,TTGTTGGTGTCCTGCAGGCGGC,-1.65
3,ATCATCTTCAATAACAACCCGC,-0.379
4,TATCATCTTCAATAACAACCCG,-0.355
5,TCATCTTCAATAACAACCCGCT,0.215
